Assay outcomes (PubChem BioAssay)
3T3 cytotox – cytotoxic compounds in NIH 3T3 cells. NIH 3T3 viability, CellTiter-Glo ATP luminescence, 48-72 h. hit rate 4.3% among 94,000. Potency, µM (highest dose often 96.7 µM), for the others: at the top dose activity change, negative = cytotoxicity, most hits filed as inhibitors; further: nearly all actives have a fitted effect of over 55% in size
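First NIH 3T3 cells are plated at 400 cells/well; next compound is pinned in; then plates incubate 48 or 72 hr at 37 °C; finally CellTiter-Glo is added and luminescence read after 10 min.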
GPT2 inhibitor – GPT2 alanine aminotransferase inhibition; Q8TD30; Recombinant GPT2, coupled pyruvate oxidase/HRP Amplex Red fluorescence; Potency, µM (highest dose often 57.7 µM), for inactives: at the top dose activity change, negative = inhibition, usual class: inhibitors; hit rate 0.25% among 100,000; AID 1671188; further: nearly all actives have a fitted effect of over 60% in size
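Fluorescence of coupled pyruvate oxidase/HRP/Amplex Red system (50uM Amplex, 30 min, dark) reports pyruvate formed by GPT2. Enzyme reaction: 10ng/uL GPT2, 2mM L-alanine, 250uM a-KG, 30 min room temperature, pH 7.5; 50uM AOA control.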
HEK cytotox – HEK 293 cell cytotoxicity. Potency, µM (series often up to 115 µM), for the others: top-dose activity change, negative = cytotoxicity, actives largely listed as inhibitors. hit rate 6.6% among 94,000. HEK 293 viability, ATP luminescence (CellTiter-Glo), 48-72 h; further: nearly all actives have a fitted effect of over 60% in size
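HEK 293 cells seeded at 250 cells/well were exposed to compound for 48 or 72 hr at 37 degree Celsius. Viability taken as ATP content by CellTiter-Glo luminescence.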
hNpr1 antagonist – antagonists of human natriuretic peptide receptor Npr1. hit rate 1.6% among 76,000. AID 1347048. HEK293 hNpr1 GloSensor cGMP, ANP-stimulated luminescence. P16066. Potency, µM (highest dose often 46.3 µM), for the others: top-dose activity change, negative = inhibition, hits mostly inhibitors; calls by dose curve; further: nearly all actives have a fitted effect of over 60% in size
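Compound pre-incubated 30 min at room temperature on GloSensor-loaded HEK293 cells stably carrying hNpr1 and the pGS-40F cGMP biosensor. Stimulation uses hNppA at 0.1 nM final; luminescence is taken at baseline and 20 min post-agonist.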
Luciferase inh – blocks purified firefly luciferase enzyme activity; P08659; purified P. pyralis luciferase, luminescence, biochemical; Potency, µM (highest dose often 115 µM), actives largely listed as inhibitors; hit rate 2.5% among 76,000; further: nearly all actives have a fitted effect of over 65% in size
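Inhibitors were tested against purified firefly luciferase in a biochemical, low-substrate format (both substrates at 10uM) and luminescence measured with a CCD imager.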
Numbers without * were called inactive; i = inactive; u = inconclusive; x = no result shown; ! = not active in a repeat; [ ] = dose if it differs, or a comment. This is a sample that favours compounds with a hit; in the whole collection about 10% have one here. Unless noted, the call rests on the fitted dose curve; in most records, active means well fitted curve in the direction sought with a large enough effect; inconclusive means small, poorly fitted or top-dose-only effect, or another doubt; inactive means no such curve, though single readings can be large; an effect the other way counts as inactive or inconclusive. On the % scale 0 is the no-effect control and ±100 the full control effect; potency means the concentration at half of the fitted maximal effect.

SMILES	3T3 cytotox	GPT2 inhibitor	HEK cytotox	hNpr1 antagonist	Luciferase inh
O=C(CCc1nc2ccccc2s1)N1CCC(c2nc(C3CCOCC3)no2)CC1	-24%	5%	u	8%	i
O=C(C1CCCC1)N1CC2(CCN(Cc3ccccn3)C2)OCc2ccccc21 (centres undefined)	-17%	-5%	u	x	x
COCCc1noc([C@@H]2CN(Cc3ccccc3C#N)C[C@H]2CO)n1	0%	1%	i	6%	i
COc1ccc2[nH]c3c(c2c1)CCNC31CCN(C(=O)c2cnc(C)cn2)CC1	-3%	i	u	9%	i
O=C(NCc1ccncc1)[C@@H]1C[C@@H](c2ccc(F)cc2)N(Cc2ccccc2)C1	-16%[138 µM]	-11%[88.5 µM]	u	2%[70.6 µM]	i
C[C@@H]1CCC2C(C)(C)[C@H](O)[C@H](O)C[C@]2(C)[C@@]12Cc1c(O)cc3c(c1O2)CN(CCCC(=O)O)C3=O (some centres undefined)	x	i	x	x	x
COc1ccc(C(=O)N2CCC3(CC2)NC(=O)N(c2cccc(F)c2)N3)cc1	u	-25%	u	2%	i
O=C(NCCc1nc(-c2ccccc2)cs1)c1ccc2nccn2c1	u	i	40µM*	-17%	i
COc1cccc(Nc2cc(CN3CCC(C)(NC(C)=O)CC3)cc(OC)c2)c1	100µM*	-10%[88.5 µM]	112µM*	-1%[70.6 µM]	i
COc1ccc(-n2cc(CN3CCCC(O)C3)c(-c3cccc(F)c3)n2)cc1 (centres undefined)	u	-11%	u	0%	28µM*
Cc1sc2ccn(CC(C)C)c(=O)c2c1C(=O)N1CCCCC1	5%	i	28µM*	-3%	i
CC(C)C[C@@H]1N[C@H](C(=O)NCC2CC2)Cc2cn(Cc3cccnc3)c3cccc1c23	u	1%[88.5 µM]	u	-28%[70.6 µM]	i
Cc1ccnc(NC(=O)C2c3ccccc3C(=O)N(CC(C)C)C23CCCC3)c1 (centres undefined)	u	-9%	u	-1%	i
COc1ccc(C(=O)Nc2ncc(-c3ccc(OC)nc3)c3c2OCC3)cc1	u	-29%[88.5 µM]	-21%[172 µM]	-11%[70.6 µM]	u
O=C(NCC(F)(F)F)c1nc2sccn2c1-c1ccncc1	-15%[138 µM]	i	4%[172 µM]	x	x
COCCN(C)C[C@@H]1CN(c2cc(C)c3ccc(SC)cc3n2)C[C@@H]1CO	u	2%	u	-1%	i
OCC1(CN2CCCC2)CCN(C/C=C/c2ccccc2)CC1	u	i	35µM*	3%	i
Cn1ncc2c(C(=O)NCc3cccnc3)cc(-c3cccc(F)c3)nc21	u	x	79µM*	x	x
CC1(COc2ccccc2)COc2ccc(C(=O)Nc3ccccc3)cc2N1 (centres undefined)	u	-13%[88.5 µM]	71µM*	-6%[70.6 µM]	i
CN(Cc1cccnc1)c1nc2c(c(=O)[nH]1)CCN(Cc1ccccc1C(F)(F)F)CC2	u	i	20µM*	u	i
CCN1C(=O)C2(CCN(S(=O)(=O)c3ccc(Cl)cc3C)CC2)c2ccccc21	u	-12%	10µM*	-19%	i
O=C(NCc1ccccc1Cl)C1CCCN1Cc1ccc(-c2cncnc2)cc1 (centres undefined)	u	-4%	u	x	x
CN1CC(=O)N(C2CCCNC2)Cc2c1ncnc2N1CCSCC1 (centres undefined)	0%	-9%	3%	x	x
Nc1ccc2ncnc(N3CCCCC3)c2c1	u	2%	u	-24%	i
Cc1ccc([S+](=O)([O-])N2CCC(C(=O)N3CCC(N4CCOC4=O)CC3)CC2)cc1	2%	5%	i	x	x
SMILES	3T3 cytotox	GPT2 inhibitor	HEK cytotox	hNpr1 antagonist	Luciferase inh
CN(Cc1ccc2nonc2c1)Cc1cc2n(n1)CCN(S(C)(=O)=O)C2	2%	1%	-3%	2%	i
CN1CCCCCC(O)c2cc(C(=O)N3CCN(c4ccc(F)cc4)CC3)ccc21 (centres undefined)	u	2%	45µM*	-27%	i
COc1ccc(S(=O)(=O)NC[C@@H]2C=C(C)[C@H](CC(=O)N3CCN(c4ccccn4)CC3)C[C@H]2C(C)C)cc1	8.9µM*	-6%	u	-17%	i
O=C(CN1CCCCCC1)N1CCC(N2C(=O)C3(CCCC3)C2c2ccccc2)CC1 (centres undefined)	-32%	i	u	-14%	i
COc1ccccc1C(=O)N1CCC(C(=O)N2CCC(c3nc4ncccc4[nH]3)CC2)C1 (centres undefined)	-5%	i	i	x	x
COc1ccccc1Nc1ccnc(N2CCCC(C(=O)NCc3cccs3)C2)n1 (centres undefined)	32µM*	2%	u	x	x
COc1ccc(Nc2ccnc(N3CCCC(C(=O)NCc4ccccc4Cl)C3)n2)cc1 (centres undefined)	35µM*	i	35µM*	x	x
COc1ccccc1CN1CC(c2noc(-c3sccc3C)n2)CC1=O (centres undefined)	u	i	40µM*	8%	i
CC1Oc2ccc(NC(=O)c3ccccc3)cc2CN(Cc2ccc(Cl)cc2)C1=O (centres undefined)	u	i	8.9µM*	-18%	i
Cc1ccsc1-c1nc(CN2CCC(CCn3cccn3)CC2)c(C)o1	u	-22%	u	-3%	i
O=C(NCc1ccc(C(F)(F)F)cc1)C1CCCN(Cc2cccc(-c3cccs3)c2)C1 (centres undefined)	11µM*	-10%	u	x	x
O=C(c1cccc2[nH]ccc12)N1CCC2(CC1)CC(Cc1ccc(F)cc1)CCO2 (centres undefined)	u	4%	u	x	x
O=C(C1CCCC1)N1CCc2nc(C3CC3)nc(-c3ccc(O)cc3)c2CC1	u	i	u	x	x
c1ccc(-c2ccc(CNCc3cccs3)o2)cc1	-22%	-18%	u	-25%	35µM*
C[C@@H]1C(=O)O[C@H]2[C@H]1CC[C@@]1(C)Cc3sc(Nc4ccc(C(=O)O)cc4)nc3[C@@H](C)[C@H]21	0%[138 µM]	u	-7%[172 µM]	13µM*	1µM*
COc1ccc(C(=O)N2CC(CNC(=O)N3CCCC3)C3(CCOCC3)C2)cc1F (centres undefined)	-10%	0%	i	x	x
CCCNC(=O)c1cccc2c1CCN2S(=O)(=O)c1ccc(C)cc1	u	u	u	u	i
Cc1nn(-c2ccccc2)c2c1C(C1CC1)N(C1CN(C(=O)C3CCCC3)C1)C2=O (centres undefined)	35µM*	x	45µM*	x	x
O=C(c1ccc(C(F)(F)F)cc1)N1CCc2nc(-c3ccc(Cl)cc3)nc(-c3ccccc3)c2C1	-18%	-9%	20µM*	7%	i
